Records with an inconclusive call do not appear. Values without a mark were called inactive. The source made the active and inactive calls. Calls come from the whole dose curve; as a rule, active = well fitted cell-killing curve with a large enough effect; inconclusive = small, poorly fitted or top-dose-only effect, or effect the other way; inactive = no such curve, though single readings can be large or run the other way.
Test: qHTS assay to identify small molecule inhibitors of chordoma cells - UCH-1 (AID 1259355); note: nearly all actives have a fitted effect of over 55% in size
Conditions: UCH-1 chordoma viability, CellTiter-Glo, 48 h, combination, with auranofin plus four topoisomerase inhibitors; series mostly up to 46.1 µM; activity, negative = inhibition: at the top concentration
Excerpt: NIH Chemical Genomics Center [NCGC]
Chordoma is a rare and slow growing tumor that can occur anywhere along the spine, from the base of the skull to the tailbone. Current treatment options for chordoma is surgery and radiation therapy for those who are not candidates for surgery. But chordomas tend to return in the same location or surrounding areas of the original tumor after surgery and/or radiation. Chemotherapy can slow down the progression of the tumor. As chordoma is slow growing, the general cytotoxic agents that kill fast growing cells are ineffective, and some patients have been reported to respond to molecularly targeted drugs.
NCATS Pharmaceutical Collection (NPC) containing approximately 3000 clinically approved and investigational drugs were used to screen at 15 concentrations in a chordoma cell lines, UCH-1, to identify small molecule compounds that can inhibit chordoma cell growth.
NCGC Assay Protocol Summary:
Human chordoma cell line UCH-1 was dispensed at 800 per well in 4uL of culture medium into white solid bottom 1536-well plates (Corning Life Sciences, Corning, NY) using a Multidrop Combi (Thermo Scientific, Waltham, MA) dispenser. The assay plates were incubated at 37 C and 5% CO2 for an overnight, and then 23nL of compounds dissolved in DMSO and positive control were transferred using a Pintool station (Wako, San Diego, CA). Compound treatment was followed by the addition of 1uL of the combination compounds (1uM Auranofin, 500nM each of Camptothecin, Doxorubicin, Rubitecan, and Topotecan) and assay medium to each well of the assay plates using Flying Reagent Dispenser (FRD, Aurora Discovery, San Diego, CA). The assay plates were incubated at 37 C and 5% CO2 for 48hr. Then 5uL of CellTiter-Glo reagent (Promega Corporation, Madison, WI) was added to each well of the assay plates using FRD. After 30min incubation at room temperature, the luminescence signal was quantified using a ViewLux plate reader (PerkinElmer, Shelton, CT).
% is set by controls: 0 for no effect and ±100 for the full control effect.

Compound	Potency	activity, negative = inhibition
CC[C@H]1OC(=O)[C@H](C)C(=O)[C@H](C)[C@@H](O[C@@H]2O[C@H](C)C[C@H](N(C)C)[C@H]2O)[C@](C)(OC)C[C@@H](C)C(=O)[C@H](C)[C@H]2N(CCCCn3cnc(-c4cccnc4)c3)C(=O)O[C@]12C	inactive	
C=C(Nc1ccc(OCC)cc1)Nc1ccc(OCC)cc1	inactive	
O=C(/C=C/c1ccccc1)NCCO		-9.12%
CCCCCCOc1ccccc1C(N)=O		-8.37%
Oc1c(Br)cc(Br)c2cccnc12		-24.4%
CC1(C)C[C@@H]1C(=O)N/C(=C\CCCCSC[C@H](N)C(=O)O)C(=O)O	inactive	
CC(C(=O)O)c1ccc(C(=O)c2cccs2)cc1 (stereo not given)		-8.79% [at 20.6 µM]
C=CCN1C(=O)C(CC(C)C)NC1=S (stereo not given)	inactive	
Nc1ccc(O)c(C(=O)O)c1		-19.3%
CCCCCC[C@@H](O)C/C=C\CCCCCCCC(=O)O		-4.8%
Cc1ccccc1CNc1ncnc2c1ncn2C1OC(CO)C(O)C1O (stereo not given)		5.45%
CC1(C)S[C@@H]2[C@H](NC(=O)[C@H](NC(=O)N3CCN(S(C)(=O)=O)C3=O)c3ccccc3)C(=O)N2[C@H]1C(=O)O		-9.11%
O=C1CN(/N=C/c2ccc([N+](=O)[O-])o2)C(=O)N1		-6.02%
COc1cc(/C=C/C(=O)N2CCN(CC(=O)N3CCCC3)CC2)cc(OC)c1OC		-10.1%
CCCCC[C@H](O)/C=C/[C@@H]1[C@@H](C/C=C\CCCC(=O)O)[C@@H](O)C[C@H]1O	inactive	
C[N+](C)(C)CCOP(=O)(O)OP(=O)([O-])OC[C@H]1O[C@@H](n2ccc(N)nc2=O)[C@H](O)[C@@H]1O		0.388%
CCCOC(=O)c1ccc(O)cc1		-14.9%
COC(=O)C1=C(C)NC(C)=C(C(=O)OCC(C)C)C1c1ccccc1[N+](=O)[O-] (stereo not given)		-24.9%
Cc1cc(O)c2ccccc2c1O		-26.8%
CN1CCN(c2cc3c(nn2)Oc2ccccc2N3C)CC1		-7.68%

Compound	Potency	activity, negative = inhibition
CO/N=C(\C(=O)N[C@@H]1C(=O)N2C(C(=O)O)=C(COC(C)=O)CS[C@H]12)c1csc(N)n1 (stereo in doubt)		3.04%
CC[C@H]1OC(=O)[C@H](C)[C@@H](O[C@H]2C[C@@](C)(OC)[C@@H](O)[C@H](C)O2)[C@H](C)[C@@H](O[C@@H]2O[C@H](C)C[C@H](N(C)C)[C@H]2O)[C@](C)(O)C[C@@H](C)C(=O)[C@H](C)[C@@H](O)[C@]1(C)O	inactive	
COc1ccc(-c2cc(=S)ss2)cc1		-19.3%
Nc1ccc(C(=O)O)c(O)c1		-21%
Clc1ccccc1-c1nc(-c2ccncc2)no1		-11.6%
CCCCC1C(=O)N(c2ccccc2)N(c2ccc(O)cc2)C1=O (stereo not given)		-12.8% [at 20.6 µM]
O=C(Nc1ccc(C(=O)O)c(O)c1)c1ccccc1		-20.4%
CN(C)CCn1nnnc1SCC1=C(C(=O)O)N2C(=O)[C@@H](NC(=O)Cc3csc(N)n3)[C@H]2SC1		6.44% [at 20.6 µM]
Cc1ccc(O)c(-n2nc3ccccc3n2)c1		-7.09%
O=C(O)c1cc(O)c(O)c(O)c1		-26.4%
CC(C(=O)O)c1ccc(C(=O)c2ccccc2)s1 (stereo not given)		-22.9% [at 20.6 µM]
O=c1[nH]c2ccccc2n1CCCN1CCN(C(c2ccccc2)c2ccccc2)CC1		4.57%
CC1(C)[C@@H](O)CC[C@]2(C)[C@H]3C(=O)C=C4[C@@H]5C[C@@](C)(C(=O)O)CC[C@]5(C)CC[C@@]4(C)[C@]3(C)CC[C@@H]12	inactive	
CCC1C(=O)OCC1Cc1cncn1C (stereo not given)		-26.6%
COC(=O)[C@H]1[C@H]2C[C@@H]3c4[nH]c5cc(OC)ccc5c4CCN3C[C@H]2C[C@@H](OC(=O)/C=C/c2cc(OC)c(OC)c(OC)c2)[C@@H]1OC		20.5% [at 20.6 µM]
NC(=O)C(c1ccccc1)(c1ccccc1)[C@@H]1CCN(CCc2ccc3c(c2)CCO3)C1		-22.1%
O=C(OCc1ccccc1)c1ccccc1		1.81%
O=C(CCN1CCN(CCO)CC1)N1c2ccccc2Sc2ccc(C(F)(F)F)cc21		-17%
CCCC(=O)OC[C@@H](OC(=O)CCC)[C@@H](OC(=O)CCC)[C@H](Cn1c2nc(=O)[nH]c(=O)c-2nc2cc(C)c(C)cc21)OC(=O)CCC		-21.2%
N=c1ccn2c(n1)O[C@H]1[C@H](O)[C@@H](CO)O[C@H]12		-25.8%

— PubChem BioAssay (NCATS)
